Bioassay records as filed in PubChem.
Shown are actives, neighbours in structure and some others; about 3.3% of the full set was active somewhere.
ROMK mod – modulators of human ROMK potassium channel | P48048 | Tet-inducible ROMK, thallium flux fluorescence; actives lie on both sides | 2% of 130,000 active | B-score at 10 µM;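 active means signal ratio slope over the read window, or its plate-corrected B-score, at least 3 SD from the plate mean, either direction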;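 further: B-score of the F/F0 ratio slope over 7 to 12 s after thallium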
Target sequence (P48048 whole entry, looked up): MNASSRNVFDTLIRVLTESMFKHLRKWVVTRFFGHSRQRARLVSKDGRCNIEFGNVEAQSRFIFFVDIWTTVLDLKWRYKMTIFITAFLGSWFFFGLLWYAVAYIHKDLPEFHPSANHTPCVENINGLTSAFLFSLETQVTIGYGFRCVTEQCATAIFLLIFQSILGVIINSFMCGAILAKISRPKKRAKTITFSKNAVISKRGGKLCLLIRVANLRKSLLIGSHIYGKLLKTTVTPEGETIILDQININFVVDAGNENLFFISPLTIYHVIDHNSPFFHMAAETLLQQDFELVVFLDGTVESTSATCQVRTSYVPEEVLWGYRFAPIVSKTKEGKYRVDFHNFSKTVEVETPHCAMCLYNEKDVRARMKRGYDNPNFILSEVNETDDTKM
PERK inh – human PERK inhibition, primary cell-based screen. Q9NZJ5. CHO PERK-DD fusion, SEAP luminescence translation reporter. inhibition, % at 5.6 µM. 0.17% of 220,000 active. AID 1416;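 active means inhibition above the mean inhibition of all tested compounds plus 3 SD, set separately per screening campaign, cut at about 2.9% in these data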;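 further: PERK kinase domain activated by AP20187 dimerizer at 100 nM; 0% = DMSO with dimerizer and 100% = rapamycin at 8.4 µM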
WT yeast gro inh – growth inhibition of WT yeast, mitochondrial fusion screen | mitochondrial fusion phenotypic screen, WT strain | inhibition, % at 10 µM | 2.1% of 190,000 active; in the data active means inhibition above about 58%; tested in S. cerevisiae
Arbovirus inh – antivirals against arbovirus infection; arbovirus infection cell-based antiviral screen; inhibition, % at 10 µM; 0.37% of 200,000 active; in the data active means inhibition above about 30%
ROMK retest – confirmation of human ROMK potassium channel modulators | shares compounds with ROMK mod | ROMK thallium flux, fluorescence ratio; active compounds read low | normalized thallium flux (F/F0 slope) at 10 µM | 54% of 3,000 active;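 active means Flux at 10 µM at least 3 SD below or above vehicle control mean in one or both replicates; inconclusive means no clear call, values can overlap the other calls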
* hit, by the source's call.

For Clc1ccccc1CN1CCN(/N=C/c2ccncc2)CC1 the results were ROMK mod -1.1, PERK inh 0, WT yeast gro inh 41 and Arbovirus inh -22.
For Clc1ccc(-c2nnc(CSc3nnc(-c4cccs4)n3Cc3ccccc3)o2)cc1 the results were ROMK mod -2.1, PERK inh -1, WT yeast gro inh 26, Arbovirus inh 3 and ROMK retest 0.072.
For COc1cc([N+](=O)[O-])ccc1NC(=O)CC(C)C the results were ROMK mod -0.64, PERK inh 1, WT yeast gro inh 19 and Arbovirus inh 12.
Cc1nn(-c2ccccc2)c(Cl)c1/C=C1\SC(=S)N(CCCCCC(=O)O)C1=O was read as PERK inh 1.
CCc1nnc(NC(=O)C2CCC(CNc3c(N4CCCCC4)c(=O)c3=O)CC2)s1 (stereo not drawn) was read as ROMK mod -12*, PERK inh 0 and ROMK retest 0.086.
`COc1ccccc1-c1cc(C(F)(F)F)nc(S(C)(=O)=O)n1` gave ROMK mod -3.9*, PERK inh 0, WT yeast gro inh 29, Arbovirus inh -46 and ROMK retest 0.06*.
For Cc1sc2cc3c(c(C(=O)c4ccccc4)[n+]2c1C)-c1cccc2cccc-3c12 the results were ROMK mod -3.1*, PERK inh -1, WT yeast gro inh 70*, Arbovirus inh -23 and ROMK retest 0.055*.
`CC1(C)Cc2ccccc2C(/C(=N/O)C(N)=O)=N1` gave ROMK mod -0.097, PERK inh 0, WT yeast gro inh -11 and Arbovirus inh 3.
Cc1cc(C(F)(F)F)nc2c(Cl)c(C(C)(C)C)nn12 was read as PERK inh 0.
`N#C/C(=C/c1ccncc1)c1nc2ccccc2s1` gave ROMK mod -3.5*, PERK inh 0, WT yeast gro inh 13, Arbovirus inh 10 and ROMK retest 0.053*.
`Cc1ccc(Oc2c(C(N)=O)cc([N+](=O)[O-])cc2[N+](=O)[O-])cc1` gave ROMK mod -2.3*, PERK inh 1, WT yeast gro inh 16, Arbovirus inh -32 and ROMK retest 0.035*.
Screening COCCN=c1scc(-c2cccs2)n1/N=C/c1ccc(O)c(O)c1O returned PERK inh 1, WT yeast gro inh 3 and Arbovirus inh -14.
COc1ccc2[nH]c(CN3CCN(C(C)C)C(CCO)C3)c(C)c2c1 (stereo not drawn) was read as ROMK mod -7.8*, PERK inh 1, WT yeast gro inh 4, Arbovirus inh -1 and ROMK retest 0.074.
`CC(C)CC(C(=O)NC1CCCC1)N(Cc1ccc2c(c1)OCO2)C(=O)c1snc(C(N)=O)c1N` (stereo not drawn) gave ROMK mod -0.68, PERK inh 0, WT yeast gro inh -6 and Arbovirus inh -17.
`CCCSc1cc(NCCOC(=O)CCC)c([N+](=O)[O-])c2nonc12` gave PERK inh 0, WT yeast gro inh 45 and Arbovirus inh -12.
Screening COc1ccc(OCCc2nnc(N)s2)cc1 returned PERK inh 0, WT yeast gro inh 11 and Arbovirus inh 1.
Screening COc1ccc(/C=C/C(=O)NC(=S)NNC(=O)Cc2cccs2)cc1 returned ROMK mod -0.51, PERK inh 0, WT yeast gro inh 9 and Arbovirus inh -33.
For O=C1CN(C(=O)c2cc3ccccc3oc2=O)C(c2ccc(F)cc2)c2cc(F)ccc2N1 (stereo not drawn) the results were ROMK mod 4*, PERK inh 0, WT yeast gro inh -17, Arbovirus inh -8 and ROMK retest 0.075.
For CC1=C/C(=C\C=C(C#N)C#N)N(C)c2ccccc21 the results were ROMK mod -4*, PERK inh 0 and ROMK retest 0.041*.
`Cc1cc(C)c2cc(C(=O)Nc3ccccc3)[nH]c2c1` gave PERK inh 1 and ROMK retest 0.079.
For CCc1oc2ccccc2c1C(=O)c1cc(Br)c(O)c(Br)c1 the results were ROMK mod 4.6*, PERK inh 0, WT yeast gro inh 85*, Arbovirus inh -13 and ROMK retest 0.15*.
For C=CCN1C(c2cccc(C(F)(F)F)c2)=CS/C1=C(/C#N)c1nnc(N2CCOCC2)n1-c1ccccc1 the results were ROMK mod -4.6*, PERK inh -1, WT yeast gro inh -76, Arbovirus inh -14 and ROMK retest 0.047*.
For CC(C(=O)O)n1cc(Cl)cn1 (stereo not drawn) the results were ROMK mod -1.4, PERK inh -1, WT yeast gro inh 11 and Arbovirus inh -2.
N#C/C(=C\c1ccc(C#N)cc1)C(=O)N1CCCC1 was read as ROMK mod -5.1*, PERK inh 0, WT yeast gro inh -24, Arbovirus inh 9 and ROMK retest 0.04*.
For Cc1ccc(-n2ncc(C(=O)Nc3cc(Cl)cc(Cl)c3)c2C2CCNCC2)cc1C the results were ROMK mod -6.1*, PERK inh 0, WT yeast gro inh 18, Arbovirus inh -29 and ROMK retest 0.048*.
`O=C1NC(c2ccccc2OC(F)F)Oc2ccccc21` (stereo not drawn) gave PERK inh 1, WT yeast gro inh -4 and Arbovirus inh 1.
Screening O=C(Nc1ccccc1C(=O)Nc1ccc2c(c1)OCO2)c1cccs1 returned ROMK mod 0.18, PERK inh -2, WT yeast gro inh 12 and Arbovirus inh -1.
For CCOC(=O)C1=C(O)/C(=C/c2ccc(OCC(=O)O)c(OC)c2)SC1=Nc1ccc(OC)cc1 the results were PERK inh 1, WT yeast gro inh -12, Arbovirus inh 4 and ROMK retest 0.081.
For COCCN1CC(=O)N(c2cccc(C)c2C)C(c2ccc(Cl)cc2)C1=O (stereo not drawn) the results were PERK inh 0, WT yeast gro inh -13 and Arbovirus inh 1.
Screening Cc1cc(NC(=O)c2noc3c2CCc2ccccc2-3)n(-c2ccccc2)n1 returned PERK inh 0, WT yeast gro inh 3, Arbovirus inh 0 and ROMK retest 0.083.
`COc1ccc(CC(=O)NCCc2ccc(S(N)(=O)=O)cc2)cc1` gave ROMK mod 1.5*, PERK inh 1, WT yeast gro inh 4, Arbovirus inh -2 and ROMK retest 0.085.
For CCn1c(=O)c(C)nn2c3ccccc3nc12 the results were PERK inh 1, WT yeast gro inh -21, Arbovirus inh 2 and ROMK retest 0.073.
For CS/C(Nc1cc(Cl)ccc1Cl)=C(/C#N)C(=O)c1ccco1 the results were PERK inh 2 and ROMK retest 0.051*.
COc1ccc(C(=O)N/C(=C\c2ccco2)C(=O)OCc2ccco2)cc1 was read as ROMK mod -0.73 and PERK inh 0.
`COc1ccc(C(=O)/C=C/c2cn(CC(O)CN3CCN(C)CC3)c3ccccc23)cc1OC` (stereo not drawn) gave PERK inh 0 and ROMK retest 0.059*.
